The nature of the test: chemical genetic growth profiling, strain panel (AID 1159580).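 Further: tested at 20 µM; growth read once vehicle control cultures reached saturation at 30 °C; 1 = growth at the plate median or of vehicle wells; lower values mean less growth of the strain.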 Conditions: growth OD.
[1] abbreviates: S. cerevisiae deletion strains, locus YAL040C, strain CLN3, active compounds read low.
The mark [2] stands for this setting: S. cerevisiae deletion strains, locus YDR363W, strain ESC2, active compounds read low.
[3] abbreviates: S. cerevisiae deletion strains, locus YER002W, strain NOP16, active compounds read low.
Setting [4] is: S. cerevisiae deletion strains, locus YMR263W, strain SAP30, active compounds read low.
Where [5] appears, read: S. cerevisiae deletion strains, locus YNL175C, strain NOP13, active compounds read low.
The mark [6] stands for this setting: S. cerevisiae deletion strains, locus YNL197C, strain WHI3, active compounds read low.
Setting [7] is: S. cerevisiae deletion strains, locus YNL224C, strain SQS1, active compounds read low.
[8] abbreviates: S. cerevisiae deletion strains, locus YOR083W, strain WHI5 (second series), active compounds read low.
Where [9] appears, read: S. cerevisiae deletion strains, locus YHR030C, strain SLT2, active compounds read low.
Setting [10] is: S. cerevisiae deletion strains, locus YJL095W, strain BCK1, active compounds read low.
[11] abbreviates: S. cerevisiae deletion strains, locus YAL013W, strain DEP1, active compounds read low.
Where [12] appears, read: S. cerevisiae deletion strains, locus YCL061C, strain MRC1 (second series), active compounds read low.
The mark [13] stands for this setting: S. cerevisiae deletion strains, locus YPL241C, strain CIN2, active compounds read low.
[14] abbreviates: S. cerevisiae deletion strains, locus YGR078C, strain PAC10, active compounds read low.

This is an account of results in PubChem BioAssay AID1159580 (chemical genetic matrix, 2015).

Structures are written as SMILES. Hit rate of the full screen: of about 5,500 compounds, about 2,000 (36%) were called active. Another 18% or so got no clear call; they are omitted. The list shows a part of the results. Values without a mark were called inactive. No stated cut-off is given here; in the data, active means normalized growth mostly below about 0.91 (no sharp cut-off); inconclusive means no clear call, values can overlap the other calls; inactive means mostly above about 0.92.

In the case of `CC(C)(C)[C@]1(O)CCN2C[C@H]3c4ccccc4CCc4cccc(c43)[C@@H]2C1`, the normalized growth is 0.999 under setting [1]; 0.994 under setting [2]; 0.993 under setting [3]; 1 under setting [4]; 1.01 (S. cerevisiae deletion strains, locus YNL128W, strain TEP1, active compounds read low); 1.03 under setting [5]. Further, the normalized growth reads like this: under setting [6], 1.02; under setting [7], 1.02; (S. cerevisiae deletion strains, locus YNL322C, strain KRE1, active compounds read low) 1.01; under setting [8], 1.05.
Take `OC[C@@H](O)[C@H](O)[C@@H](O)[C@H](O)CO`: the normalized growth under setting [9] was 0.974; the normalized growth (S. cerevisiae deletion strains, locus YHR079C, strain IRE1, active compounds read low) was 0.995; the normalized growth under setting [10] was 1; the normalized growth (S. cerevisiae deletion strains, locus YJR066W, strain TOR1, active compounds read low) was 0.936; the normalized growth (S. cerevisiae deletion strains, locus YLR113W, strain HOG1, active compounds read low) was 0.959; the normalized growth (S. cerevisiae deletion strains, locus YNL183C, strain NPR1, active compounds read low) was 0.941. The normalized growth by setting is: (S. cerevisiae deletion strains, locus YOR231W, strain MKK1, active compounds read low) 0.991; (S. cerevisiae deletion strains, locus YPL256C, strain CLN2, active compounds read low) 0.964.
Turning to `CC12CCC3C(CCC4=C(O)C(=O)CCC43C)C1CCC2=O` (stereo not drawn), the normalized growth under setting [11] was 1; the normalized growth under setting [1] was 0.99; the normalized growth under setting [12] is 0.998; the normalized growth under setting [2] is 0.984; the normalized growth under setting [3] was 0.995; the normalized growth under setting [4] was 1. The normalized growth is 1.02 under setting [5]; 0.992 under setting [6]; 0.969 under setting [7]; 0.986 under setting [8]; 1.01 under setting [13].
On to `C[C@]12CC[C@@H](O)CC1CC[C@@H]1[C@@H]2CC[C@]2(C)C(=O)CC[C@@H]12` (stereo partly drawn), for which the normalized growth is, setting by setting: under setting [11], 0.895 (active); under setting [1], 0.989; under setting [12], 1; under setting [2], 0.938; under setting [3], 1.02; under setting [14], 0.973. The normalized growth runs as follows: under setting [5], 1.01; under setting [6], 0.993; under setting [7], 0.997; under setting [8], 0.885; under setting [13], 1.04.
For the compound `C[C@]12CCC3C(CC[C@H]4C[C@@H](Cl)CC[C@]34C)C1CCC2=O` (stereo partly drawn), the normalized growth was 0.947 (S. cerevisiae deletion strains, locus YBR021W, strain FUR4, active compounds read low); 1.03 (S. cerevisiae deletion strains, locus YBR229C, strain ROT2, active compounds read low); 0.968 (S. cerevisiae deletion strains, locus YCL029C, strain bik1, active compounds read low); 0.921 (S. cerevisiae deletion strains, locus YDL035C, strain GPR1, active compounds read low); 0.87 (S. cerevisiae deletion strains, locus YDL074C, strain BRE1, active compounds read low); 0.997 (S. cerevisiae deletion strains, locus YDL101C, strain DUN1, active compounds read low). For the same compound, the normalized growth (S. cerevisiae deletion strains, locus YDL134C, strain PPH21, active compounds read low) is 0.977; the normalized growth (S. cerevisiae deletion strains, locus YDL185W, strain tfp1, active compounds read low) was 1.02; the normalized growth (S. cerevisiae deletion strains, locus YDL192W, strain arf1, active compounds read low) was 0.956; the normalized growth (S. cerevisiae deletion strains, locus YDR101C, strain arx1, active compounds read low) is 1.01; the normalized growth (S. cerevisiae deletion strains, locus YDR150W, strain NUM1, active compounds read low) is 1.01; the normalized growth (S. cerevisiae deletion strains, locus YDR162C, strain NBP2, active compounds read low) is 0.885. In addition, the normalized growth by setting is: (S. cerevisiae deletion strains, locus YDR318W, strain mcm21, active compounds read low) 0.981; (S. cerevisiae deletion strains, locus YDR388W, active compounds read low) 1.02; (S. cerevisiae deletion strains, locus YDR502C, strain sam2, active compounds read low) 0.988; (S. cerevisiae deletion strains, locus YER110C, active compounds read low) 1.02; (S. cerevisiae deletion strains, locus YER155C, strain BEM2, active compounds read low) 1.02; (S. cerevisiae deletion strains, locus YER167W, strain BCK2, active compounds read low) 0.983. Also, the normalized growth was 0.99 (S. cerevisiae deletion strains, locus YGL078C, strain dbp3, active compounds read low); 0.959 (S. cerevisiae deletion strains, locus YGL086W, strain mad1, active compounds read low); 0.972 (S. cerevisiae deletion strains, locus YGL248W, strain PDE1, active compounds read low); 0.951 under setting [14]; 0.997 (S. cerevisiae deletion strains, locus YGR135W, strain pre9, active compounds read low); 0.993 (S. cerevisiae deletion strains, locus YGR252W, strain gcn5, active compounds read low). The normalized growth under setting [9] was 1.02; the normalized growth (S. cerevisiae deletion strains, locus YHR079C, strain IRE1 (second series), active compounds read low) was 1.02; the normalized growth (S. cerevisiae deletion strains, locus YHR094C, strain hxt1, active compounds read low) is 1.02; the normalized growth (S. cerevisiae deletion strains, locus YHR129C, strain ARP1, active compounds read low) was 0.987; the normalized growth (S. cerevisiae deletion strains, locus YHR200W, strain rpn10, active compounds read low) was 0.951; the normalized growth (S. cerevisiae deletion strains, locus YIL066C, strain RNR3, active compounds read low) is 0.957. Besides, the normalized growth reads like this: (S. cerevisiae deletion strains, locus YIL073C, strain SPO22, active compounds read low) 1.05; (S. cerevisiae deletion strains, locus YIL125W, strain kgd1, active compounds read low) 1; (S. cerevisiae deletion strains, locus YIR030C, strain dcg1, active compounds read low) 1.02; under setting [10], 0.952; (S. cerevisiae deletion strains, locus YJL134W, strain LCB3, active compounds read low) 1.02; (S. cerevisiae deletion strains, locus YJL168C, strain set2, active compounds read low) 1.04. In addition, the normalized growth runs as follows: (S. cerevisiae deletion strains, locus YJL187C, strain SWE1 (second series), active compounds read low) 0.993; (S. cerevisiae deletion strains, locus YJR043C, strain POL32, active compounds read low) 0.925; (S. cerevisiae deletion strains, locus YKL009W, strain mrt4, active compounds read low) 1.02; (S. cerevisiae deletion strains, locus YKL068W, active compounds read low) 1.01; (S. cerevisiae deletion strains, locus YKL085W, strain MDH1 (second series), active compounds read low) 0.998; (S. cerevisiae deletion strains, locus YKL085W, strain MDH1, active compounds read low) 0.998. Also, the normalized growth is, setting by setting: (S. cerevisiae deletion strains, locus YKR001C, strain vps1, active compounds read low) 0.937; (S. cerevisiae deletion strains, locus YLR039C, strain RIC1, active compounds read low) 0.769; (S. cerevisiae deletion strains, locus YLR058C, strain SHM2, active compounds read low) 0.984; (S. cerevisiae deletion strains, locus YLR102C, strain apc9, active compounds read low) 1.01; (S. cerevisiae deletion strains, locus YLR268W, strain sec22, active compounds read low) 0.982; (S. cerevisiae deletion strains, locus YLR330W, strain CHS5, active compounds read low) 0.987. Further, the normalized growth runs as follows: (S. cerevisiae deletion strains, locus YLR371W, strain rom2, active compounds read low) 0.99; (S. cerevisiae deletion strains, locus YLR418C, strain cdc73, active compounds read low) 0.849; (S. cerevisiae deletion strains, locus YML016C, strain PPZ1, active compounds read low) 1.01; (S. cerevisiae deletion strains, locus YML032C, strain rad52, active compounds read low) 0.993; (S. cerevisiae deletion strains, locus YML124C, strain tub3, active compounds read low) 1.02; (S. cerevisiae deletion strains, locus YMR078C, strain ctf18, active compounds read low) 1.03. Further, the normalized growth is 0.999 (S. cerevisiae deletion strains, locus YMR223W, strain ubp8, active compounds read low); 1.06 (S. cerevisiae deletion strains, locus YMR307W, strain GAS1, active compounds read low); 0.986 (S. cerevisiae deletion strains, locus YNL067W, strain RPL9B, active compounds read low); 0.969 (S. cerevisiae deletion strains, locus YNL233W, strain BNI4, active compounds read low); 1.03 (S. cerevisiae deletion strains, locus YNL250W, strain rad50, active compounds read low); 1.01 (S. cerevisiae deletion strains, locus YNL271C, strain bni1, active compounds read low). The normalized growth (S. cerevisiae deletion strains, locus YNL298W, strain CLA4, active compounds read low) is 0.967; the normalized growth (S. cerevisiae deletion strains, locus YNL307C, strain MCK1, active compounds read low) was 0.888 (active); the normalized growth (S. cerevisiae deletion strains, locus YNR052C, strain pop2, active compounds read low) is 0.976; the normalized growth (S. cerevisiae deletion strains, locus YOL006C, strain TOP1, active compounds read low) is 0.863; the normalized growth (S. cerevisiae deletion strains, locus YOL012C, strain htz1) is 0.88; the normalized growth (S. cerevisiae deletion strains, locus YOL147C, strain pex11, active compounds read low) is 0.972. The normalized growth (S. cerevisiae deletion strains, locus YOR061W, strain CKA2, active compounds read low) is 1.02; the normalized growth (S. cerevisiae deletion strains, locus YOR069W, strain VPS5, active compounds read low) was 1.01; the normalized growth (S. cerevisiae deletion strains, locus YOR136W, strain idh2, active compounds read low) was 1; the normalized growth (S. cerevisiae deletion strains, locus YOR144C, strain elg1, active compounds read low) was 1.01; the normalized growth (S. cerevisiae deletion strains, locus YOR184W, strain ser1, active compounds read low) is 0.733 (active); the normalized growth (S. cerevisiae deletion strains, locus YOR316C, strain cot1, active compounds read low) is 1.02. Moreover, the normalized growth (S. cerevisiae deletion strains, locus YPR119W, strain clb2, active compounds read low) was 1.03; the normalized growth (S. cerevisiae deletion strains, locus YPR141C, strain kar3, active compounds read low) is 1.03; the normalized growth (S. cerevisiae deletion strains, locus YPR163C, strain tif3, active compounds read low) was 0.969; the normalized growth (S. cerevisiae deletion strains, locus YPR167C, strain met16, active compounds read low) was 0.996; the normalized growth (S. cerevisiae deletion strains, strain wtn01, active compounds read low) is 0.967; the normalized growth (S. cerevisiae strains, strain wild type, active compounds read low) was 0.909.
